Here are results for 35 targets from the supplement of paper PMC10849652.

About 8,800 targets were measured; listed, in parts, are those with a hit and a random draw of the rest. About 0.5% of all pairs of compound and target were hits.

Chain of UniProt Q15102 (Q15102 whole entry, looked up): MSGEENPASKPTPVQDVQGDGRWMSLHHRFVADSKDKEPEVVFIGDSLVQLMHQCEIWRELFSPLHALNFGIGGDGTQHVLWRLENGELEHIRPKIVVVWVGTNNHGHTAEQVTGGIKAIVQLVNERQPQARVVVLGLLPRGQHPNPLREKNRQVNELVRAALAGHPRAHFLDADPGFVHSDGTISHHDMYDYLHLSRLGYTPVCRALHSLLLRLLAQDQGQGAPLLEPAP
Chain of UniProt Q96KB5 (Q96KB5 whole entry, looked up): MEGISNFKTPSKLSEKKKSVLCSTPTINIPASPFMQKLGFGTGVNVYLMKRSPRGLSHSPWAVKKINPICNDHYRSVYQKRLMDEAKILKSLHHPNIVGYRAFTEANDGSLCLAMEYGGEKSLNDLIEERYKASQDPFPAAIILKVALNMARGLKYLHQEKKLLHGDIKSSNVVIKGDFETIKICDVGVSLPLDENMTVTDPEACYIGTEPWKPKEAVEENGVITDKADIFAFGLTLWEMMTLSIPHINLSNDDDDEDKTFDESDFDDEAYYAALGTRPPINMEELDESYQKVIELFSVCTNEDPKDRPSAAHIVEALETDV
Chain of UniProt P28331 (P28331 whole entry, looked up): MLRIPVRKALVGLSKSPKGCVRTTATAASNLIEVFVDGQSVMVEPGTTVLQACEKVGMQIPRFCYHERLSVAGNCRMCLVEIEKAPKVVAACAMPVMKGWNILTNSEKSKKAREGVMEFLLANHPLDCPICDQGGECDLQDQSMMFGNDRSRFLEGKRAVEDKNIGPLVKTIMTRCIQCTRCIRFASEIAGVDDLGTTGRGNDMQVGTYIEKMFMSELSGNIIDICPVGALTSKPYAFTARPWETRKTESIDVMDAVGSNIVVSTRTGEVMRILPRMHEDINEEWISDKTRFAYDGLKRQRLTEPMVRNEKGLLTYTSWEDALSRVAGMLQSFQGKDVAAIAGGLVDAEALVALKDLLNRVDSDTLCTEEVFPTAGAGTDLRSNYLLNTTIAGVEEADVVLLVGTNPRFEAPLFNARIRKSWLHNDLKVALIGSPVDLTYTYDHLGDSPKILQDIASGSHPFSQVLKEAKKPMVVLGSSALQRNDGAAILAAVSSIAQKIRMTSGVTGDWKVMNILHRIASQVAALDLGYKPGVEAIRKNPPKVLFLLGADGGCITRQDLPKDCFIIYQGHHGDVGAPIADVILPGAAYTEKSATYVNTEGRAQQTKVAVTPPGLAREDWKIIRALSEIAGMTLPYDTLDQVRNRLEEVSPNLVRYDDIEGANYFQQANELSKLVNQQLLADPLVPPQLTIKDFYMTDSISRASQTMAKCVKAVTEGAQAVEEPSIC
Chain of UniProt P49757 (P49757 whole entry, looked up): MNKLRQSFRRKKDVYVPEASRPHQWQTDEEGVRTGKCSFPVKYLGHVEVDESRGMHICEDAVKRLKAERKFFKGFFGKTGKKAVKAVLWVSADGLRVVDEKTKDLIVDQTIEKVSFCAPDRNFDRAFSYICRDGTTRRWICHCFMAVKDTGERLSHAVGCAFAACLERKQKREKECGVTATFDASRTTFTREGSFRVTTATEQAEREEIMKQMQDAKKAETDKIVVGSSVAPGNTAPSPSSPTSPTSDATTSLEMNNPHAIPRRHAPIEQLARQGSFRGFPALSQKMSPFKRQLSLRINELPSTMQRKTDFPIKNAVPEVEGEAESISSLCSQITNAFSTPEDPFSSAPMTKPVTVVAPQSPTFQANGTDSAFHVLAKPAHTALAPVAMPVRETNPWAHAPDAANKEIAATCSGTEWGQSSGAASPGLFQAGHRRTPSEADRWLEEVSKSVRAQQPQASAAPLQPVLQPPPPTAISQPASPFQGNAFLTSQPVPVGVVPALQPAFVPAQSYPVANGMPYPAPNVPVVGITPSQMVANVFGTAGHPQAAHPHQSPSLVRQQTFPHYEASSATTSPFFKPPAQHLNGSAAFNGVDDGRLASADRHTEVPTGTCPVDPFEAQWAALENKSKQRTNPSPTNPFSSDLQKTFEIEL
Chain of UniProt P55160 (P55160 whole entry, looked up): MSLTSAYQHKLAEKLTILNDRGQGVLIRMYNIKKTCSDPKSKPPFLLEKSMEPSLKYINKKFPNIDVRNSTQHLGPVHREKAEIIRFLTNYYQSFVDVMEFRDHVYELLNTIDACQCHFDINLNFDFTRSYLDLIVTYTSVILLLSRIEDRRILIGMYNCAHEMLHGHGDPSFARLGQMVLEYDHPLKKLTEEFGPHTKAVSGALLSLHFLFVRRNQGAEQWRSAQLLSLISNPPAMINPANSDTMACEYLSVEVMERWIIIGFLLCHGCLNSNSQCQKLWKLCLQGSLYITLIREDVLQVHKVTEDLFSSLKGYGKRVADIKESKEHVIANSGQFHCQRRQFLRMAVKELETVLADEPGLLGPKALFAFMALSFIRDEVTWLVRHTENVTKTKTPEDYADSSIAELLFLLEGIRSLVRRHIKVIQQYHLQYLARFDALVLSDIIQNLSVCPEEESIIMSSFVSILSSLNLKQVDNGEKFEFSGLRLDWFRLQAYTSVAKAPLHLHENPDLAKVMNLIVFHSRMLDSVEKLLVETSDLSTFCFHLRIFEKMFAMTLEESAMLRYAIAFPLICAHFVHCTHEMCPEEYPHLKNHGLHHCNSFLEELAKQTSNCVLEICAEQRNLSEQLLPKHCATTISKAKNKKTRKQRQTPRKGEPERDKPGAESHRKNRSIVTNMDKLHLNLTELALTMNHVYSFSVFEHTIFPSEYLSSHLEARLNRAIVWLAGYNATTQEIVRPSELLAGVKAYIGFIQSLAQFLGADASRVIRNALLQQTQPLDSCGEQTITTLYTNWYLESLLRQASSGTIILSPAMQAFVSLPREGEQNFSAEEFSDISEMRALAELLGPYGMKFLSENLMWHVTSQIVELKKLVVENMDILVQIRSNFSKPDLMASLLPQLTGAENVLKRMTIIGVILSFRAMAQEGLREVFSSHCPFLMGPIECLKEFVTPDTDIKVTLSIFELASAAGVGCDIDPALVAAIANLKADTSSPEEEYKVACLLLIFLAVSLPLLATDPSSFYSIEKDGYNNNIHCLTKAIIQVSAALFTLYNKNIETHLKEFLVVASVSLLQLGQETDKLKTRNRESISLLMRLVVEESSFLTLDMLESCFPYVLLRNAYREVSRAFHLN
Chain of UniProt Q5SRE5 (Q5SRE5 whole entry, looked up): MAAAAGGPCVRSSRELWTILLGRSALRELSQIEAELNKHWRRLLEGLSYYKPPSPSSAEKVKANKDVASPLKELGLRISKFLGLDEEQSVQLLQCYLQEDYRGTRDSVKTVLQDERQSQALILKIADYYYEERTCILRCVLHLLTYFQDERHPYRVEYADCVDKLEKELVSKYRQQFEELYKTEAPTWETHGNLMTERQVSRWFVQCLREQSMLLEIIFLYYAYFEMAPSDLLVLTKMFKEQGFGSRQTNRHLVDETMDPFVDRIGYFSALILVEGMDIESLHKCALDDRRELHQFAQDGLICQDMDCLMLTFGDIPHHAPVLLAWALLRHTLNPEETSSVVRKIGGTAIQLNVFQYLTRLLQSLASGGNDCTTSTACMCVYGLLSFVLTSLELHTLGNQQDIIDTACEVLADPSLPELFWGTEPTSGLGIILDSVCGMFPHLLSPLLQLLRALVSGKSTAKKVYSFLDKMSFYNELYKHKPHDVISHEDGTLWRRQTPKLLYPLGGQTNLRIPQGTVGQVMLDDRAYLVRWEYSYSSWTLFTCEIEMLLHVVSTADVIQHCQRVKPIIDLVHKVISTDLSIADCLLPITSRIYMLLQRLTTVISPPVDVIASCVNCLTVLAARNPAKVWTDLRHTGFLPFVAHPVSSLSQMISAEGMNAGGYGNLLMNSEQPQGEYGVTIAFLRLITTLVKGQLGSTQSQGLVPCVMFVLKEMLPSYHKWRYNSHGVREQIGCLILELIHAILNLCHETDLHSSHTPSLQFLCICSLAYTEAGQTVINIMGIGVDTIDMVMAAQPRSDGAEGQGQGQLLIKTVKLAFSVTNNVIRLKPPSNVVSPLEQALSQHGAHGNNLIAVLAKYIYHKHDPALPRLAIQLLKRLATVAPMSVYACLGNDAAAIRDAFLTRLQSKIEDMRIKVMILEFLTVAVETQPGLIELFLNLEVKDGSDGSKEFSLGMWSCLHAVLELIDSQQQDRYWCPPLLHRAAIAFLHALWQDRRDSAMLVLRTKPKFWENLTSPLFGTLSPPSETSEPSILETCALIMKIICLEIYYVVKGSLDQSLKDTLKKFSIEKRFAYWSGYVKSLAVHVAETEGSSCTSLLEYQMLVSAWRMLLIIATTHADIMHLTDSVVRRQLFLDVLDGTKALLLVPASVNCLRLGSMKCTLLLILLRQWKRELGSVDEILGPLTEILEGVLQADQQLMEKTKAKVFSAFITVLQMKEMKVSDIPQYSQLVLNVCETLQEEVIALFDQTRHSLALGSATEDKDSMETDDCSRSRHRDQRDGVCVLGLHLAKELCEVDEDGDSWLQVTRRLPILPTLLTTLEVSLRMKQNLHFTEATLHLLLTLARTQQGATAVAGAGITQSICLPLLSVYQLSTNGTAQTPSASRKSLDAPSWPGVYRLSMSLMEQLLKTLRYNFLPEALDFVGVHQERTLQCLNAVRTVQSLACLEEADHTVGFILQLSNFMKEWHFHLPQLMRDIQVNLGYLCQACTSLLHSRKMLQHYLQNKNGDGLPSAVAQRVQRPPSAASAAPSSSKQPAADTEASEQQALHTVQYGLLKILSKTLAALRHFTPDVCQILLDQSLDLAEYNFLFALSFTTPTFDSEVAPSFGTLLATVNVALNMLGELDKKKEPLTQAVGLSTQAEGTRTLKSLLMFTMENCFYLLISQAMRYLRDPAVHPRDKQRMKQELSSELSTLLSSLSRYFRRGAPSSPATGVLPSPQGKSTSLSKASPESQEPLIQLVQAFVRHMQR
Chain of UniProt O75607 (O75607 whole entry, looked up): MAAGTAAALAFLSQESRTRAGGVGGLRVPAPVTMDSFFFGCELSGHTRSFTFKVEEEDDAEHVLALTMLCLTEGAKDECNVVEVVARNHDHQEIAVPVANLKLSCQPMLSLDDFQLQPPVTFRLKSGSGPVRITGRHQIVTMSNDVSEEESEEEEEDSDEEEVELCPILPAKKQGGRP

Compound in one experiment: C[C@H](Nc1ncnc2nc[nH]c12)c1cc2cccc(Cl)c2c(=O)n1-c1ccccc1 [duvelisib]
Put plainly: log2 fold change, soluble protein after heating vs DMSO (PISA); higher = thermal stabilisation; K562 lysate, 10 uM; active = over 0.2 and 3.5 SD of the protein, either way, in both replicates (recomputed). An outline of the steps:
(§1)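 The values are log-two fold changes in thermal stability compared with solvent controls and come from duplicates. They were obtained by TMTpro 16plex LC-MS/MS, with channel sums equalised, on the supernatant after 21,000xg for 90 min. That supernatant came from crude K562 extract at 1 mg/mL protein treated with 10 μM compound for 30 min, heated for 3 min across 48°C-58°C, pooled and brought to 0.5% NP-40 at 4°C.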
As to PARD3 (UniProt Q8TEW0), the log2 fold change was -0.102 (inactive).

NPM3 (UniProt O75607): the log2 fold change is 0.014 (inactive).

Consider NCK1 (UniProt P16333), for which the log2 fold change was 0.014 (inactive).

In the case of MYOM1 (UniProt P52179), the log2 fold change is -0.02 (inactive).

For the target OCRL (UniProt Q01968), the log2 fold change was -0.013 (inactive).

On to NUP188 (UniProt Q5SRE5), for which the log2 fold change was 0.004 (inactive).

On to NDUFS1 isoform 2 (UniProt P28331), for which the log2 fold change was -0.01 (inactive).

NOB1 (UniProt Q9ULX3): the log2 fold change was -0.033 (inactive).

In the case of NUMB (UniProt P49757), the log2 fold change is 0.029 (inactive).

For PAIP2 (UniProt Q9BPZ3), the log2 fold change is -0.04 (inactive).

Consider NEDD8 (UniProt Q15843), for which the log2 fold change is 0.019 (inactive).

For the target NLRP2 (UniProt Q9NX02), the log2 fold change was 0.005 (inactive).

Turning to NAA35 (UniProt Q5VZE5), the log2 fold change was -0.007 (inactive).

As to NCAPD2 (UniProt Q15021), the log2 fold change was 0.014 (inactive).

For the target PBK (UniProt Q96KB5), the log2 fold change was -0.006 (inactive).

As to PAFAH1B3 (UniProt Q15102), the log2 fold change was -0.024 (inactive).

On to PAK4 (UniProt O96013), for which the log2 fold change is 0.05 (inactive).

Consider MTA1 (UniProt Q13330), for which the log2 fold change is -0.059 (inactive).

As for PAN2 isoform 2 (UniProt Q504Q3), the log2 fold change is 0.041 (inactive).

For the target OSBPL6 isoform 5 (UniProt Q9BZF3), the log2 fold change is -0.003 (inactive).

With PARP14 (UniProt Q460N5), the log2 fold change was -0.13 (inactive).

With PAK1 (UniProt Q13153), the log2 fold change was 0.044 (inactive).

Regarding NIPBL (UniProt Q6KC79), the log2 fold change is 0 (inactive).

Turning to NEK7 (UniProt Q8TDX7), the log2 fold change was -0.026 (inactive).

On to NCKAP1L (UniProt P55160), for which the log2 fold change is 0.02 (inactive).

On to MYH11 isoform 2 (UniProt P35749), for which the log2 fold change is 0.055 (inactive).

Turning to OTC (UniProt P00480), the log2 fold change was 0.159 (inactive).

For NUB1 (UniProt Q9Y5A7), the log2 fold change was -0.004 (inactive).

NARF (UniProt Q9UHQ1): the log2 fold change was 0.029 (inactive).

Turning to NEK9 (UniProt Q8TD19), the log2 fold change is 0.006 (inactive).

On to NMRAL1 (UniProt Q9HBL8), for which the log2 fold change is 0.08 (inactive).

For NCAPD3 (UniProt P42695), the log2 fold change is -0.004 (inactive).

Regarding MT-ND1 (UniProt P03886), the log2 fold change was -0.052 (inactive).

For the target MTA3 (UniProt Q9BTC8), the log2 fold change was 0.001 (inactive).

For the target NIFK (UniProt Q9BYG3), the log2 fold change is 0.009 (inactive).

Compound in a further experiment: Cc1cc(Nc2cc(CN3CCOCC3)c3nc(C)c(Cc4ccc(Cl)cc4F)n3n2)n[nH]1 [gandotinib]
The description is as above. An outline of the steps: as §1
Take PARD3 (UniProt Q8TEW0): the log2 fold change was 0.122 (inactive).

Turning to NPM3 (UniProt O75607), the log2 fold change is 0.068 (inactive).

On to NCK1 (UniProt P16333), for which the log2 fold change was -0.051 (inactive).

As to MYOM1 (UniProt P52179), the log2 fold change is 0.065 (inactive).

For OCRL (UniProt Q01968), the log2 fold change was -0.009 (inactive).

In the case of NUP188 (UniProt Q5SRE5), the log2 fold change is -0.127 (inactive).

As to NDUFS1 isoform 2 (UniProt P28331), the log2 fold change is -0.006 (inactive).

Turning to NOB1 (UniProt Q9ULX3), the log2 fold change is -0.084 (inactive).

Consider NUMB (UniProt P49757), for which the log2 fold change was 0.097 (inactive).

With PAIP2 (UniProt Q9BPZ3), the log2 fold change was 0.022 (inactive).

As to NEDD8 (UniProt Q15843), the log2 fold change is -0.062 (inactive).

As to NLRP2 (UniProt Q9NX02), the log2 fold change was -0.049 (inactive).

For NAA35 (UniProt Q5VZE5), the log2 fold change was -0.042 (inactive).

For the target NCAPD2 (UniProt Q15021), the log2 fold change is -0.115 (inactive).

For the target PBK (UniProt Q96KB5), the log2 fold change was -0.066 (inactive).

Take PAFAH1B3 (UniProt Q15102): the log2 fold change is -0.001 (inactive).

Regarding PAK4 (UniProt O96013), the log2 fold change was 0.709 (active).

With MTA1 (UniProt Q13330), the log2 fold change was -0.067 (inactive).

Turning to PAN2 isoform 2 (UniProt Q504Q3), the log2 fold change was -0.053 (inactive).

OSBPL6 isoform 5 (UniProt Q9BZF3): the log2 fold change was 0.033 (inactive).

Regarding PARP14 (UniProt Q460N5), the log2 fold change was -0.123 (inactive).

On to PAK1 (UniProt Q13153), for which the log2 fold change is -0.011 (inactive).

As for NIPBL (UniProt Q6KC79), the log2 fold change is -0.094 (inactive).

On to NEK7 (UniProt Q8TDX7), for which the log2 fold change was -0.031 (inactive).

As for NCKAP1L (UniProt P55160), the log2 fold change is 0.025 (inactive).

With MYH11 isoform 2 (UniProt P35749), the log2 fold change was -0.004 (inactive).

Take OTC (UniProt P00480): the log2 fold change was -0.003 (inactive).

Take NUB1 (UniProt Q9Y5A7): the log2 fold change was 0.011 (inactive).

As to NARF (UniProt Q9UHQ1), the log2 fold change is 0.008 (inactive).

For the target NEK9 (UniProt Q8TD19), the log2 fold change is 0.108 (inactive).

For NMRAL1 (UniProt Q9HBL8), the log2 fold change was -0.01 (inactive).

On to NCAPD3 (UniProt P42695), for which the log2 fold change was -0.099 (inactive).

Turning to MT-ND1 (UniProt P03886), the log2 fold change is 0.061 (inactive).

Take MTA3 (UniProt Q9BTC8): the log2 fold change is -0.013 (inactive).

Consider NIFK (UniProt Q9BYG3), for which the log2 fold change is 0 (inactive).

Compound in another experiment: Cc1cc(Nc2cc(N3CCN(C)CC3)nc(Sc3ccc(NC(=O)C4CC4)cc3)n2)n[nH]1 [tozasertib]
The experiment is described as above. An outline of the steps:
as §1
In the case of PARD3 (UniProt Q8TEW0), the log2 fold change was 0.064 (inactive).

Turning to NPM3 (UniProt O75607), the log2 fold change is -0.036 (inactive).

As to NCK1 (UniProt P16333), the log2 fold change is 0.005 (inactive).

On to MYOM1 (UniProt P52179), for which the log2 fold change is -0.137 (inactive).

With OCRL (UniProt Q01968), the log2 fold change was 0 (inactive).

As to NUP188 (UniProt Q5SRE5), the log2 fold change is -0.012 (inactive).

As for NDUFS1 isoform 2 (UniProt P28331), the log2 fold change was 0.03 (inactive).

On to NOB1 (UniProt Q9ULX3), for which the log2 fold change was 0.011 (inactive).

As for NUMB (UniProt P49757), the log2 fold change is 0.047 (inactive).

For PAIP2 (UniProt Q9BPZ3), the log2 fold change is 0.035 (inactive).

Take NEDD8 (UniProt Q15843): the log2 fold change is 0.06 (inactive).

In the case of NLRP2 (UniProt Q9NX02), the log2 fold change is 0.005 (inactive).

With NAA35 (UniProt Q5VZE5), the log2 fold change was -0.003 (inactive).

As for NCAPD2 (UniProt Q15021), the log2 fold change was -0.006 (inactive).

Take PBK (UniProt Q96KB5): the log2 fold change is -0.005 (inactive).

For the target PAFAH1B3 (UniProt Q15102), the log2 fold change is 0.054 (inactive).

For PAK4 (UniProt O96013), the log2 fold change is 0.18 (inactive).

For MTA1 (UniProt Q13330), the log2 fold change was -0.002 (inactive).

Consider PAN2 isoform 2 (UniProt Q504Q3), for which the log2 fold change was 0.27 (active).

Consider OSBPL6 isoform 5 (UniProt Q9BZF3), for which the log2 fold change was 0.036 (inactive).

For the target PARP14 (UniProt Q460N5), the log2 fold change was -0.013 (inactive).

PAK1 (UniProt Q13153): the log2 fold change was -0.02 (inactive).

Regarding NIPBL (UniProt Q6KC79), the log2 fold change was -0.005 (inactive).

For NEK7 (UniProt Q8TDX7), the log2 fold change was -0.022 (inactive).

In the case of NCKAP1L (UniProt P55160), the log2 fold change was 0.018 (inactive).

Take MYH11 isoform 2 (UniProt P35749): the log2 fold change was 0.031 (inactive).

On to OTC (UniProt P00480), for which the log2 fold change is 0.161 (inactive).

As to NUB1 (UniProt Q9Y5A7), the log2 fold change is 0.027 (inactive).

Turning to NARF (UniProt Q9UHQ1), the log2 fold change is 0.02 (inactive).

Turning to NEK9 (UniProt Q8TD19), the log2 fold change was 0.025 (inactive).

NMRAL1 (UniProt Q9HBL8): the log2 fold change was -0.051 (inactive).

For the target NCAPD3 (UniProt P42695), the log2 fold change is -0.013 (inactive).

For the target MT-ND1 (UniProt P03886), the log2 fold change was -0.074 (inactive).

As for MTA3 (UniProt Q9BTC8), the log2 fold change was -0.008 (inactive).

Turning to NIFK (UniProt Q9BYG3), the log2 fold change was 0.036 (inactive).
